PTAP TSG101 blk = qHTS Assay for Iinhibitors of HIV-1 Budding by Blocking the Interaction of PTAP/TSG101 | Tumor susceptibility gene 101 protein (Homo sapiens), Q99816 | Fluorescence polarization, FITC-PTAP peptide / Tsg101 binding | Potency, µM (top dose mostly 115 µM), without a hit: top-dose activity change, negative = inhibition, usual class: inhibitors | 340,000 tested, under 10 active | AID 493005, 2010; active = well fitted inhibition curve with a large enough effect in the main read-out, with a control signal flat, not every such curve was filed as active; inconclusive = small, poorly fitted or top-dose-only effect, or effect the other way, or a change in a side signal; inactive = no such curve, though single readings can be large or run the other way; also: potency is read from the fitted curve at half-maximal effect; % of control where 0% means no effect
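Fluorescence anisotropy tracks displacement of a FITC-tagged PTAP peptide (50 nM) from the Tsg101 binding domain (10 uM), following a 20 min room-temperature incubation at pH 7.5.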
TSHR antag = Antagonists of the Thyroid Stimulating Hormone Receptor: HTS campaign | Thyrotropin receptor (Homo sapiens), P16473 | TSHR-expressing cells, TSH-stimulated cAMP HTRF, 2 h; active compounds read low | activity change, negative = inhibition, % at 11.5 µM | hit rate 0.2% among 330,000 | AID 504810, 2011;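 active = activity change below a set negative limit, meaning inhibition stronger than a set level, cut at about -70% in these data; inconclusive = activity change between two set negative limits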; also: % is scaled to controls: 0 for no effect and ±100 for the full control effect
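TSHR-expressing cells, 200/well, pre-treated with compound, then stimulated with EC80 TSH (4nM final) for 2 hours at 37 deg C. cAMP measured by competitive HTRF: anti-cAMP cryptate antibody in lysis buffer plus cAMP-d2, read after 30 minutes at room temperature.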
VDR inhibitor = Inhibitors of the vitamin D receptor (VDR): qHTS. Vitamin D3 receptor (Homo sapiens), P11473. VDR-SRC2-3 peptide fluorescence polarization, 2 h. Potency, µM, for the others: max response, negative = inhibition, most hits filed as inhibitors. hit rate 0.93% among 400,000; also: potency is read from the fitted curve at half-maximal effect; % is scaled to controls: 0 for no effect and ±100 for the full control effect
Target sequence (P11473 whole entry, looked up): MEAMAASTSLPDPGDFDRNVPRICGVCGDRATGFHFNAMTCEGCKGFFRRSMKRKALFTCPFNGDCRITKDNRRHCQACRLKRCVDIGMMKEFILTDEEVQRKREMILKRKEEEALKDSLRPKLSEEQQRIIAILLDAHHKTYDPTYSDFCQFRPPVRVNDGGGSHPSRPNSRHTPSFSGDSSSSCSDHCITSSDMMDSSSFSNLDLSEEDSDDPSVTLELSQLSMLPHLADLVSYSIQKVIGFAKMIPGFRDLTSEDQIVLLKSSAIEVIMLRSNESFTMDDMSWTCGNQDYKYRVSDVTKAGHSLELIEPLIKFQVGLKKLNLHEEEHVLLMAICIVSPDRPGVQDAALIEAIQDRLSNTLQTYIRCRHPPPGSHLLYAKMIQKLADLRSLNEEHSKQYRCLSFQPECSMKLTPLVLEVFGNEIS
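Fluorescence polarization assay of small-molecule disruption of VDR binding to coregulator peptide SRC2-3. Compounds and controls pin-transferred, then read after 2 h incubation at ambient room temperature.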
PLK1 PBD inh = qHTS for Inhibitors of PLK1-PDB (polo-like kinase 1 - polo-box domain): Primary Screen | Serine/threonine-protein kinase PLK1 (Homo sapiens), P53350 | Potency, µM, for inactives: max response, negative = inhibition, hits mostly inhibitors | hit rate 2.8% among 360,000 | Plk1 PBD binding of FITC phosphopeptide, fluorescence polarization; also: potency is read from the fitted curve at half-maximal effect; series mostly up to about 57 µM; % is scaled to controls: 0 for no effect and ±100 for the full control effect; nearly all actives have a fitted effect of over 65% in size
uPA surface inh = qHTS for Inhibitors of Cell Surface uPA Generation. hit rate 0.31% among 330,000. cell surface uPA generation assay, qHTS. Potency, µM (highest dose often 38.3 µM), for the others: at the highest dose activity change, negative = inhibition, most hits filed as inhibitors; active = well fitted inhibition curve with a large enough effect; inconclusive = small, poorly fitted or top-dose-only effect; inactive = no such curve, though single readings can be large or run the other way; tested in mouse RAW 264.7 cells; also: potency is read from the fitted curve at half-maximal effect; % is scaled to controls: 0 for no effect and ±100 for the full control effect; nearly all actives have a fitted effect of over 55% in size
An asterisk follows results filed as active; ? = inconclusive; nt = no result given. Hits are enriched below; roughly 3.1% of the tested compounds scored in any of these assays. Unless noted, calls follow the shape of the dose curve; as a rule, active = well fitted curve in the direction sought with a large enough effect; inconclusive = small, poorly fitted or top-dose-only effect, or another doubt; inactive = no such curve, though single readings can be large; an effect the other way counts as inactive or inconclusive.

SMILES | PTAP TSG101 blk | TSHR antag | VDR inhibitor | PLK1 PBD inh | uPA surface inh
Cn1ccc2cc(S(=O)(=O)N3CCN(C(=O)Nc4ccc(F)cc4F)CC3)ccc21 | nt | nt | -3% | nt | nt
CCOC(=O)c1ccc(NC(=O)Cn2cc(C(=O)c3ccc(CC)cc3)c(=O)c3ccc(C)nc32)cc1 | nt | nt | 5% | nt | nt
O=Cc1cccc(OCc2cccc3ccccc23)c1 | -6% | -9 | -11% | 4% | -2%
CCOc1ccc2nc(NC(=O)c3cc(=O)c4cc(C)cc(C)c4o3)sc2c1 | nt | nt | 1% | nt | nt
COc1cc2nc(C)sc2cc1SC | -7% | 28 | ? | 24µM* | -1%
Cc1cccc(-c2noc(-c3ccccc3OCC(=O)Nc3ccc([N+](=O)[O-])cc3)n2)c1 | nt | nt | 7% | nt | nt
CC(=O)N1C[C@H]2CON(C)[C@H]2C[C@H]1c1cccc(-c2cc(Cl)cc(Cl)c2)c1 | nt | nt | nt | -12% | nt
Cc1ccc(N2C(=O)C3C4C=CC(CNC(=S)N5CCN(c6cccc(C)c6)C(C)C5)(O4)C3C2=O)cc1 (stereo not drawn) | -1% | -4 | ? | -13% | -4%
Cc1ccc(Sc2cnc(N)nc2C)cc1 | -5% | -9 | -15% | 27µM* | 3%
O=C(O)C1CCCCC1C(=O)NCc1ccc(Cl)c(Cl)c1 (stereo not drawn) | -5% | -2 | -5% | 30µM* | 18%
COc1ccccc1N1CCN(CCCCN2C(=O)C3CCCCN3C2=O)CC1 (stereo not drawn) | -6% | -8 | ? | 8.4µM* | -4%
O=C(O)CCNc1cc(N2CCN(C(=O)c3ccco3)CC2)c2noc3c2c1C(=O)c1ccccc1-3 | ? | -38 | ? | 49% | -2%
c1nc(NC2CC2)c2cc(-c3ccoc3)ccc2n1 | nt | nt | 40µM* | nt | nt
CC(C)NC(=O)Nc1cccc2c1O[C@H](CN(C)S(=O)(=O)c1ccc(F)cc1)[C@@H](C)CN([C@H](C)CO)C2=O | 1% | 1 | ? | 19µM* | 12%
Cc1ccc(Cn2c(CNS(=O)(=O)c3c(C)cc(C)cc3C)nc3cccnc32)cc1 | nt | nt | 2% | nt | nt
CC(=O)c1ccccc1-c1csc2ncnc(Sc3nnnn3C)c12 | nt | 1 | -12% | nt | ?
COc1ccccc1NS(=O)(=O)c1cc(NC(=O)COc2ccccc2F)ccc1N1CCOCC1 | -1% | -18 | ? | 24µM* | 5%
Cc1ccc(C)c(OC2=NS(=O)(=O)c3ccccc32)c1 | -2% | 6 | -17% | 12µM* | 3%
Cc1cc2c(cc1S(=O)(=O)NCc1ccc(F)cc1)OCC(=O)N2 | nt | nt | -4% | nt | nt
COc1ccc(-c2nnc(OCc3nc4ccccc4n3C)c3ccccc23)cc1 | 1% | 9 | ? | 19µM* | -22%
COc1ccc(-n2nnc(C(=O)Nc3ccccc3F)c2N)cc1 | nt | nt | -21% | nt | nt
Cc1ccc(C(=O)c2c(N)c(-c3nc(-c4ccc5c(c4)OCO5)cs3)c3ccccn23)cc1C | nt | nt | 8% | nt | nt
COc1cc(/C=N/n2cnn(Cc3ccccc3Cl)c2=S)cc(OC)c1OC | 0% | -7 | ? | ? | 6%
O=C1c2ccccc2OCOc2ccccc21 | -12% | 2 | 9% | -10% | 5%
CCNC(=O)c1sc(=S)n(CC)c1N | -3% | 2 | -9% | 27µM* | 0%
SMILES | PTAP TSG101 blk | TSHR antag | VDR inhibitor | PLK1 PBD inh | uPA surface inh
Cc1cc(NC(=O)CCCn2cnc([N+](=O)[O-])n2)no1 | -4% | -6 | ? | 12µM* | 0%
COc1ccc(C2=C(Nc3ccc(Br)c(C)c3)c3ccccc3C2=O)cc1 | nt | nt | -12% | nt | nt
Cc1ccc(NC(=O)CSc2nc(-c3cccs3)cc(C(F)(F)F)n2)cc1C | nt | nt | -4% | nt | nt
Cc1nc2ccccc2n1CC(=O)N/N=C\c1ccccn1 | -8% | 4 | -13% | -11% | 2%
O=C(NCC(c1ccco1)N1CCc2ccccc21)C(=O)Nc1ccc(F)cc1F (stereo not drawn) | 1% | -2 | -18% | 2% | 3.2µM*
O=C(/C=C/c1ccccc1)CC(O)(c1ccccc1)C(F)(F)F (stereo not drawn) | -6% | -12 | -88% | ? | -13%
CC(=O)N1c2ccc(S(=O)(=O)NCCC(=O)NCCc3ccc(C)cc3)cc2CC1C (stereo not drawn) | -7% | -3 | ? | 30µM* | -7%
Cc1ccc(NC(=O)CC2SC(=O)N(c3ccccc3)C2=O)cc1 (stereo not drawn) | -3% | -6 | 28µM* | 6.7µM* | -2%
S=C(NCc1ccco1)Nc1ccc(Oc2ccccc2)cc1 | 2% | -7 | -14% | 17µM* | -11%
COc1ccc(NCC(=O)N/N=C/c2cc([N+](=O)[O-])ccc2N2CCCC2)cc1 | 2% | -7 | ? | 13µM* | -1%
Cc1ncc([N+](=O)[O-])n1C[C@H](O)CCl | nt | nt | -5% | nt | nt
O=c1c(-c2cc(-c3ccc(F)cc3)nc3c2COc2ccc(Cl)cc2-3)coc2ccc(F)cc12 | nt | nt | 10% | nt | nt
CN(C)C(=O)C#Cc1ccccc1 | -10% | -1 | 9% | -1% | -4%
COc1cc(CNC(=O)c2cnc(SC)nc2-c2ccccc2)cc(OC)c1OC | nt | nt | 7% | nt | nt
O=C(Cn1c(-c2ccccc2)c[n+]2ccsc12)c1ccc([N+](=O)[O-])cc1 | -5% | 0 | -26% | 30µM* | -8%
Brc1ccc(OCCN2CCOCC2)cc1 | 1% | 4 | -13% | -19% | -2%
Cc1c(Br)c([N+](=O)[O-])nn1CCCC(=O)Nc1sc2c(c1C#N)CCC2 | -7% | -11 | ? | 5.3µM* | -8%
COc1ccc(C(C(=O)NC(C)C)N(C(=O)CCC(=O)Nc2nccs2)c2ccccc2F)cc1 (stereo not drawn) | -3% | 3 | -15% | 13µM* | 1%
O=C(/C=C/c1ccccc1)NC(NC(=S)Nc1ccc(Cl)cc1)C(Cl)(Cl)Cl (stereo not drawn) | -7% | -26 | ? | 27µM* | -9%
CCCCN(C)C(=O)Cc1c(OC)ccc2cc(Br)ccc12 | 0% | 0 | 22µM* | 24µM* | 0%
Cc1nc2cnc(N3CCN(C)CC3)nc2n(CCc2ccccc2)c1=O | nt | nt | 7% | nt | nt
COc1cc(C(=O)OCC(=O)c2cc(C)n(C)c2C)cc(OC)c1OC | -6% | 12 | ? | 17µM* | -10%
Cc1ccc(NCN2C(=O)C3C4C=CC(C4)C3C2=O)cc1 (stereo not drawn) | 1% | -2 | ? | 3.4µM* | 11%
Cc1ccc(S(=O)(=O)NCCCCCC(=O)Nc2ccccc2)cc1 | 2% | -6 | -1% | 1% | 4%
Cc1cc(C(=O)NCc2ccccc2Cl)n(-c2ccccc2)n1 | -2% | -1 | -19% | 27µM* | 1%
CCOc1ccccc1C=Nc1ccccc1C(=O)Nc1ccccc1 | -1% | -10 | 25µM* | -6% | 4%
O=C(NCc1ccccc1)c1cc(C2CCCCN2C(=O)c2ccccc2)on1 (stereo not drawn) | nt | nt | nt | -1% | nt

Compound activity from PubChem.
